Laboratory results from paper PMC4552634, “A New Set of Chemical Starting Points with Plasmodium falciparum Transmission-Blocking Potential for Antimalarial Drug Discovery” (PLoS ONE, 2015).
Among all 13,000 compounds or so, about 3,200 (25%) showed an effect of 50% or more. The list shows a part of the results.

System: P. falciparum stage V gametocytes
Design: BacTiter-Glo ATP luminescence viability of purified stage V gametocytes in 384-well plates, per cent inhibition versus DMSO
Conditions: 48 h, 5 µM; inhibitor

Structure (SMILES)	% Inhibition
COc1ccc(Cc2c(N)nc3nc(N)nc(N)c3c2C)cc1 [TCMDC-138061]	18.63%
CC(=O)Nc1ccc(CN2CCC(NC(=O)c3ccc(-c4ccc(N(C)C)cc4)s3)CC2)cc1 [TCMDC-134336]	72.62%
O=c1ccc(CNc2nc(NCCc3ccccc3)nc3ccc(Cl)cc23)c[nH]1 [TCMDC-136489]	35.37%
Cn1nc(-c2cccc(CNCCc3cccs3)c2)c2cnc(NC3CCCC3)nc21 [TCMDC-135031]	12.01%
Cc1cccc2[nH]c(-c3cccc(-c4ccc(NC(=O)NC(C)C)cc4)c3)nc12 [TCMDC-133251]	-14.46%
CCCC1N=C(N)N=C(N)N1c1cccc(C(F)(F)F)c1 (centres unmarked) [TCMDC-131298]	-25.37%
Cc1cccc2nc(-c3ccc(-c4cccc(NC(=O)c5cncn5C)c4)s3)[nH]c12 [TCMDC-137068]	78.66%
CCc1nc2nc(C)cc(Nc3cc(C)cc(C)c3)n2n1 [TCMDC-124402]	51.49%
C=CCn1c(SCc2c(C)noc2C)nc2scc(-c3cccs3)c2c1=O [TCMDC-125027]	-8.905%
Fc1ccc2nc(-c3ccc(-c4ccc(CNCC5CCCO5)cc4)s3)[nH]c2c1 (centres unmarked) [TCMDC-133100]	-65.64%
Cc1c(C)c2c(c(C)c1O)CC[C@](C)(C(=O)N1CCC(CN3CCC(c4c[nH]c5ccccc45)CC3)CC1)O2 [TCMDC-139892]	-67.77%
COc1ccc2c(N/N=C/c3ccccc3[N+](=O)[O-])cc(C)nc2c1 [TCMDC-142088]	-15.58%
COc1ccc2nc(-c3ccc(C(=O)NCCCN4CCN(c5cc(Cl)ccc5OC)CC4)cc3OC)[nH]c2c1 [TCMDC-140025]	-24.14%
O=C(NCCCCCN1CCC(c2c[nH]c3ccccc23)CC1)c1ccc(-c2ccccc2)nc1 [TCMDC-139157]	-73.03%
COc1cc2ncnc(Nc3ccc4nc(-c5ccccc5)[nH]c4c3)c2cc1OC [TCMDC-137191]	-26.1%
COc1ccc(OC)c(NC(=O)CSc2nc(-c3ccccc3Cl)ns2)c1 [TCMDC-124547]	60.03%
O=C(O)C(F)(F)F.c1cncc(CCNCc2ccc(-c3ccc(-c4nc5ccccc5[nH]4)s3)cc2)c1 [TCMDC-132876]	-17.55%
c1ccc(-c2nc(Nc3ccncc3)sc2-c2ccccc2)cc1 [TCMDC-139027]	-36.52%
COc1cc(OC)c(NC(=O)C2c3ccccc3C(=O)N(CC(C)C)C2c2cccs2)cc1Cl (stereo not drawn) [TCMDC-124760]	55.1%
COc1cc(Cc2cnc(NCCN3CCNCC3)nc2N)ccc1OCc1ccc(C(F)(F)F)cc1 [TCMDC-138704]	48.16%
N#Cc1ccc(-c2ccc(C(=O)NCCCCN3CCC(c4cc(Br)c5c(c4O)CCCC5)CC3)cc2)cc1 [TCMDC-135238]	-99.04%
COc1ccc(-n2cc(C(=O)c3cc(Br)ccc3O)cc(C#N)c2=O)cc1Cl [TCMDC-124524]	13.45%
CCNc1cc(C(=O)N[C@@H](Cc2ccccc2)[C@H](O)CNC2CCC(F)(F)CC2)c(F)c(N2CCCCS2(=O)=O)c1 [TCMDC-135448]	35.59%
O=C(Nc1cccc(C(F)(F)F)c1)c1ccc(S(=O)(=O)NC2CCN(CC3CCCCC3)C2)cc1 (stereo not drawn) [TCMDC-132772]	86.66%

Structure (SMILES)	% Inhibition
c1ccc2c(NCCCCCCCCNc3ccnc4ccccc34)ccnc2c1 [TCMDC-137751]	124.8%
O=C(Nc1ccc2c(c1)OCO2)c1cc(-c2cccnc2)cnc1NCc1ccc2c(c1)OCO2 [TCMDC-136698]	-17.08%
Nc1nc(N)c2c(ccc3c2cnn3Cc2cccnc2)n1 [TCMDC-131932]	23.15%
COc1cc2nc(Nc3ccc4c(c3)OCCO4)nc(N)c2cc1OC.Cl [TCMDC-131882]	-45.81%
CN1CCC(C(=O)Nc2cccc(-c3ccc(-c4nc5ccc(F)cc5[nH]4)cc3)c2)CC1 [TCMDC-132185]	12.21%
CN(CC(=O)Nc1ccc(F)c(F)c1F)c1ncnc2sc(-c3ccccc3)cc12 [TCMDC-124491]	23.36%
Cc1cccc2nc(-c3ccc(-c4ccc(NC(=O)c5cncn5C)cc4)s3)[nH]c12 [TCMDC-137067]	9.475%
CCNC(=O)Nc1ccc(N(C)c2ccnc(NC3CC3)n2)cc1 [TCMDC-138763]	40.84%
COc1cccc(Nc2nc(NCCO)c3ccccc3n2)c1.Cl [TCMDC-124573]	23.38%
CS(=O)(=O)Nc1ccc2[nH]cc(C3CCN(CCCCCNC(=O)/C=C/c4ccc(Cl)c(Cl)c4)CC3)c2c1 [TCMDC-139325]	-23.44%
Cc1ccc(F)cc1S(=O)(=O)NCC(C)c1ccc(NC(=O)Nc2cccc(F)c2)cc1 (stereo not drawn) [TCMDC-136380]	-32.92%
Cc1cc(NCCc2ccccc2)nc(NC(=NCC(=O)OC(C)(C)C)Nc2ccc(C(F)(F)F)cc2)n1 [TCMDC-138520]	-13.38%
O=S(=O)(NCCN1CCCC1)c1cccc(-c2cccc(CNCc3ccc(F)cc3)c2)c1 [TCMDC-132276]	98.39%
CCN(CC)CCN(Cc1ccc(-c2ccc(C(F)(F)F)cc2)cc1)C(=O)Cn1cc(Cc2cnn(C)c2)c(=O)nc1/C=C/c1ccc(F)cc1 [TCMDC-140741]	95.48%
Cc1ccc(CN2CCCN(Cc3cccc(NC(=O)c4ccc(-c5ccccc5)cc4)c3)CC2)cc1C [TCMDC-141851]	-43.17%
CC(Oc1c(C2CCN(CCCCNC(=O)c3ccc(-c4ccc(Cl)cc4)cc3)CC2)ccc2c1CCCC2)C(N)=O (centres unmarked) [TCMDC-134653]	65.96%
CCCCSc1c(CNCCCCCCNCc2ccc3ccccc3c2SCCCC)ccc2ccccc12 [TCMDC-137825]	112.9%
CCOC(=O)c1ccc(NC(=O)Nc2ccc(-c3cccc(-c4nc5ccc(F)cc5[nH]4)c3)cc2)cc1 [TCMDC-133269]	-27.05%
Cc1cc(Nc2ccc3c(c2)CCC3)n2ncnc2n1 [TCMDC-123574]	8.317%
CCc1ccc(CN2CCC(CNC(=O)c3cc(-c4cccc(F)c4)cs3)C2)cc1 (stereo not drawn) [TCMDC-134432]	99.62%
COc1ccc(NC(=O)Nc2nc3ccccc3s2)cc1N1CCN(C)CC1 [TCMDC-139872]	-6.741%
CC(Oc1cccc(Cl)c1)C(=O)N1CCc2ccccc21 (stereo not drawn) [TCMDC-123685]	-22.19%
Cn1c(NC2=NC3(c4ccccn4)N=C(Nc4nc5ccccc5n4C)NC3(c3ccccn3)N2)nc2ccccc21 (centres unmarked) [TCMDC-139096]	50.49%
